High-throughput results: PubChem, several laboratories
CYP2C9 act – activators of human CYP2C9. P11712. recombinant CYP2C9, luciferin-H conversion, luminescence; stronger effect = higher value; factor 1 = untreated enzyme, 0 = blocked. activation factor at 5 µM. hit rate 1.4% among 96,000. AID 1024;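 active = activation factor of 2 or more for CYP2C9 at a 5 µM dose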;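 note: 0 = sulfaphenazole-blocked wells and 1 = vehicle-only wells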
Target sequence (P11712 whole entry, looked up): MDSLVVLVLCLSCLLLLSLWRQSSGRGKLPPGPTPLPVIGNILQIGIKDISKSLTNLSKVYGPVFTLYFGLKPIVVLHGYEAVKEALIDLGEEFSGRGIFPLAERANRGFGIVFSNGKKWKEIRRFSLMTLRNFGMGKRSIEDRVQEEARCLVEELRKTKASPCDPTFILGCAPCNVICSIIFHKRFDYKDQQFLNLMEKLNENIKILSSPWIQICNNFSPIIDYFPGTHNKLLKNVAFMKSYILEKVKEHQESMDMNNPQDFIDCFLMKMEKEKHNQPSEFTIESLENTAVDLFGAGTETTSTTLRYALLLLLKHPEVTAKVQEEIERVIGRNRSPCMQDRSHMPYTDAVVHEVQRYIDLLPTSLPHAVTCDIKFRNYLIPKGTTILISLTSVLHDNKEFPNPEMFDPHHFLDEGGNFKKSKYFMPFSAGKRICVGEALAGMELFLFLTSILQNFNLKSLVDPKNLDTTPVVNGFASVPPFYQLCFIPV
Cav3 T inh – human Cav3.2 channel inhibition, primary screen; Cav3.2-expressing cells, Fluo-4 calcium fluorescence FDSS; stronger effect = lower value; B-score at 10 µM; hit rate 4% among 100,000; AID 449739;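 active = single-dose well whose peak fluorescence ratio is a statistical outlier from its plate by either plate-standardised score or position-corrected B-score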
CYP2C19 act – cytochrome P450 2C19 (human) activation. recombinant CYP2C19, luciferin-H EGE luminescence; stronger effect = higher value; 0 = fully inhibited enzyme, 1 = untreated enzyme. 96,000 tested, under 10 active. P33261. activation factor at 5 µM;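 active = activation factor of at least 2 at 5 µM in the primary screen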;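 note: 0 = wells with 2.5 mM tranylcypromine and 1 = vehicle-only wells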
Pyk2 oligo antag – antagonists of human Pyk2 oligomerization | Q14289 | Q293 cells, Pyk2 FERM NanoBiT luminescence; stronger effect = lower value | z-score (the deposit names both 25 µM and 10 µM) | hit rate 0.83% among 99,000;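 active = Z-score of -3 or lower, scaled per plate to the spread of control and sample wells; inactive = z-score above -3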;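 note: negative z-score means lost luminescence so less FERM oligomerization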
CYP2C19 inhib – inhibitors of human CYP2C19 | P33261 | CYP2C19 Supersomes, luciferin-H EGE luminescence, 30 min | inhibition, % at 5 µM | hit rate 21% among 96,000 | AID 778;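 active = CYP2C19 inhibition above a set limit at 5 µM in the primary screen, cut at about 50% in these data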;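 note: plate controls were negative control wells for no effect and 2.5 mM tranylcypromine positive control for full effect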
CYP2C9 inh – human CYP2C9 inhibition | inhibition, % at 5 µM | hit rate 20% among 96,000 | CYP2C9 Supersomes, luciferin-H conversion, luminescence | AID 777;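 active = blocking of liver enzyme CYP2C9 beyond about 50% at 5 µM, limit read from the data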
Numbers without * were called inactive. Sampled rows, rich in hits. Any-hit rate of the full collection: about 27%.

For Cc1nnc(NC(=O)c2c(-c3ccccc3)noc2C)s1 the results were CYP2C9 act 1, Cav3 T inh -0.11, CYP2C19 act 1, Pyk2 oligo antag -0.62, CYP2C19 inhib -5 and CYP2C9 inh -1.
`O=C1OC(c2ccc3c(c2)OCO3)N(C(=O)c2ccc(Cl)c(Cl)c2)c2ccccc21` (centres undefined) gave CYP2C9 act 0.1, Cav3 T inh -3.1, CYP2C19 act 0.2, Pyk2 oligo antag -3.2*, CYP2C19 inhib 84* and CYP2C9 inh 86*.
Screening O=C(Cc1ccc(Cl)cc1)Nc1ccc(-c2cc3ccccc3oc2=O)c(Cl)c1 returned Pyk2 oligo antag -1.2.
Screening COc1cccc(NC(=O)CSc2nnc(-c3ccoc3C)n2CC2CCCO2)c1 (centres undefined) returned CYP2C9 act 0.8, Cav3 T inh -0.019, CYP2C19 act 0.9, Pyk2 oligo antag -0.37, CYP2C19 inhib 10 and CYP2C9 inh 18.
Screening O=C(NC(NC(=S)Nc1cc(Cl)ccc1Cl)C(Cl)(Cl)Cl)c1ccco1 (centres undefined) returned CYP2C9 act 0, Cav3 T inh -3.2, CYP2C19 act 0.2, Pyk2 oligo antag -0.76, CYP2C19 inhib 81* and CYP2C9 inh 97*.
Screening Cc1cc(NC(=O)CSc2nc3cc(Cl)ccc3s2)no1 returned CYP2C9 act 1, Cav3 T inh -0.14, CYP2C19 act 1, Pyk2 oligo antag 1.1, CYP2C19 inhib 2 and CYP2C9 inh 3.
For C/C(=N/NS(=O)(=O)c1ccc(F)cc1)c1ccc(NC(=O)c2ccc(C)o2)cc1 the results were CYP2C9 act 0.1, Cav3 T inh -2.8, CYP2C19 act 0.5, Pyk2 oligo antag 3.2, CYP2C19 inhib 45 and CYP2C9 inh 95*.
Screening CCSc1nc(C2CC2)cc(-c2cccs2)c1C#N returned CYP2C9 act 0.6, Cav3 T inh -0.9, CYP2C19 act 0.3, Pyk2 oligo antag -1.1, CYP2C19 inhib 68* and CYP2C9 inh 41.
CC(=O)OC(Cn1ccnc1)c1ccccc1 (centres undefined) was read as CYP2C9 act 0.8, Cav3 T inh 0.23, CYP2C19 act 0.8, Pyk2 oligo antag -1, CYP2C19 inhib 22 and CYP2C9 inh 18.
`CCN(C(=O)c1ccc2c(OC)n(CC)nc2c1)c1ccc(OC)cc1` gave CYP2C9 act 0.9, Cav3 T inh 0.35, CYP2C19 act 0.9, CYP2C19 inhib 6 and CYP2C9 inh 6.
`CCN(CC(=O)Nc1ccccc1Br)Cc1nc2ccccc2c(=O)[nH]1` gave CYP2C9 act 0.5, Cav3 T inh 0.5, CYP2C19 act 0.5, Pyk2 oligo antag -0.09, CYP2C19 inhib 54* and CYP2C9 inh 50.
For Cc1ccc2[nH]c3c(c2c1)CN(C(=O)CN1CCN(Cc2ccc4c(c2)OCO4)CC1)CC3 the results were CYP2C9 act 0.4, Cav3 T inh -1.2, CYP2C19 act 0.4, Pyk2 oligo antag -0.1, CYP2C19 inhib 62* and CYP2C9 inh 62*.
Screening CCn1c(SCC(=O)Nc2nccs2)nnc1-c1ccc(S(=O)(=O)N2CCCCC2)cc1 returned CYP2C9 act 0.5, Cav3 T inh -1.9, CYP2C19 act 0.8, Pyk2 oligo antag -0.19, CYP2C19 inhib 18 and CYP2C9 inh 46.
`COC(=O)C[C@H]1c2cc(C(F)(F)F)ccc2S(=O)(=O)N1C1CCCC1` gave Cav3 T inh 0.084.
COc1ccc(C(=O)CC2OC(=O)c3c2ccc(OC)c3OC)cc1 (centres undefined) was read as CYP2C9 act 0.7, Cav3 T inh 0.63, CYP2C19 act 0.2, Pyk2 oligo antag 0.76, CYP2C19 inhib 80* and CYP2C9 inh 34.
For CC(C)=CC(O)C/C(C)=C/COc1ccc2ccc(=O)oc2c1 (centres undefined) the results were Cav3 T inh -0.9.
`NC(=O)c1ccsc1NC(=O)COC(=O)Cc1ccsc1` gave CYP2C9 act 0.5, Cav3 T inh 0.93, CYP2C19 act 0.6, Pyk2 oligo antag 1.2, CYP2C19 inhib 40 and CYP2C9 inh 49.
Screening Cc1cccc(C(=O)NN(C)c2nc(-c3ccccc3)nnc2C(F)(F)F)c1 returned CYP2C9 act 1, Cav3 T inh 0.96, CYP2C19 act 1, Pyk2 oligo antag 1, CYP2C19 inhib 2 and CYP2C9 inh 2.
For NC(=O)Cn1c2[n+](c3ccccc31)CC(O)CS2 (centres undefined) the results were CYP2C9 act 1.1, Cav3 T inh 0.78, CYP2C19 act 1.2, Pyk2 oligo antag 0.08, CYP2C19 inhib -19 and CYP2C9 inh -13.
For COC(=O)c1cc(OC)c(OC)cc1NC(=O)CSc1ccccc1 the results were CYP2C9 act 0.9, Cav3 T inh -3.2, CYP2C19 act 0.3, Pyk2 oligo antag -0.69, CYP2C19 inhib 65* and CYP2C9 inh 7.
Screening CCOC(=O)c1sc(Nc2ccccc2)nc1C returned CYP2C9 act 0.6, Cav3 T inh -0.97, CYP2C19 act 0.8, Pyk2 oligo antag -2, CYP2C19 inhib 24 and CYP2C9 inh 41.
Screening O=C(Nc1ccc(F)c(F)c1)c1ccc(F)c(S(=O)(=O)N2CCOCC2)c1 returned CYP2C9 act 0.8, CYP2C19 act 1, CYP2C19 inhib 0 and CYP2C9 inh 16.
For CC(NC(=O)CCSc1nc(-c2ccc3c(c2)OCO3)cc(C(F)(F)F)n1)c1ccccc1 (centres undefined) the results were CYP2C9 act 0.2, Cav3 T inh -5.2*, CYP2C19 act 0.2, Pyk2 oligo antag 0.05, CYP2C19 inhib 81* and CYP2C9 inh 83*.
`O=C1C2CC=C(Cl)CC2C(=O)N1CCCCCCN1C(=O)C2CC=C(Cl)CC2C1=O` (centres undefined) gave CYP2C9 act 0.2, Cav3 T inh 1.2, CYP2C19 act 0.3, Pyk2 oligo antag -1.3, CYP2C19 inhib 75* and CYP2C9 inh 82*.
O=c1oc2c(CN3CCOCC3)c(O)ccc2c2c1CCC2 was read as CYP2C9 act 0.9, Cav3 T inh -0.054, CYP2C19 act 0.9, Pyk2 oligo antag -0.35, CYP2C19 inhib 8 and CYP2C9 inh 15.
`CCOc1ccccc1-c1nc(-c2ccncc2)no1` gave CYP2C9 act 1.4, Cav3 T inh -0.3, CYP2C19 act 0.2, Pyk2 oligo antag -0.11, CYP2C19 inhib 78* and CYP2C9 inh -37.
For CC(C)CCNC(=O)C12CN(Cc3ccccc3)CC1C(c1cccc([N+](=O)[O-])c1)=NO2 (centres undefined) the results were CYP2C9 act 0.6, Cav3 T inh -4.7*, CYP2C19 act 0.5, CYP2C19 inhib 48 and CYP2C9 inh 44.
O=C(CSc1nc2ccccc2o1)Nc1ccccc1N1CCCCCC1 was read as Cav3 T inh -6.6* and Pyk2 oligo antag 0.13.
`CCOc1ncccc1C(=O)OCC(=O)Nc1c(C)cccc1C` gave CYP2C9 act 0.8, Cav3 T inh -0.64, CYP2C19 act 0.5, Pyk2 oligo antag 2.3, CYP2C19 inhib 52* and CYP2C9 inh 24.
CCc1ccc(N/C(SCc2cccc(F)c2)=C(/C#N)C(=O)NCc2ccco2)cc1 was read as CYP2C9 act 0.3, Cav3 T inh -3.6*, CYP2C19 act 0.5, Pyk2 oligo antag -1.1, CYP2C19 inhib 55* and CYP2C9 inh 68*.
